According to PubChem BioAssay AID1159580 (chemical genetic matrix, 2015):
In all, about 5,500 compounds went through this assay and about 2,000 (36%) were called active. Another 18% or so got no clear call; they are omitted. Cut-off read from the data, not from the text of the source: active = normalized growth mostly below about 0.91 (no sharp cut-off); inconclusive = no clear call, values can overlap the other calls; inactive = mostly above about 0.92. The list shows a part of the results.

Experiment: chemical genetic growth profiling, strain panel (AID 1159580);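 note: tested at 20 µM; growth read once vehicle control cultures reached saturation at 30 °C; 1 = growth at the plate median or of vehicle wells; lower values mean less growth of the strain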
Details: growth OD

Measured: normalized growth

N#CC(c1ccccc1)N1CCCCC1 (stereo not drawn)
inactive: S. cerevisiae deletion strains, locus YAL013W, strain DEP1, hits give low values 1.04 | S. cerevisiae deletion strains, locus YBR229C, strain ROT2, hits give low values 0.995 | S. cerevisiae deletion strains, locus YDL101C, strain DUN1, hits give low values 1 | S. cerevisiae deletion strains, locus YDL134C, strain PPH21, hits give low values 0.99 | S. cerevisiae deletion strains, locus YDR150W, strain NUM1, hits give low values 0.964 | S. cerevisiae deletion strains, locus YEL061C, strain CIN8, hits give low values 1.02 | S. cerevisiae deletion strains, locus YGR078C, strain PAC10, hits give low values 1 | S. cerevisiae deletion strains, locus YHR030C, strain SLT2, hits give low values 1.04 | S. cerevisiae deletion strains, locus YHR087W, strain rtc3, hits give low values 0.995 | S. cerevisiae deletion strains, locus YJR043C, strain POL32, hits give low values 0.994 | S. cerevisiae deletion strains, locus YJR075W, strain HOC1, hits give low values 0.984 | S. cerevisiae deletion strains, locus YKL190W, strain CNB1, hits give low values 0.99 | S. cerevisiae deletion strains, locus YLR039C, strain RIC1, hits give low values 0.969 | S. cerevisiae deletion strains, locus YLR058C, strain SHM2 (second series), hits give low values 0.987 | S. cerevisiae deletion strains, locus YLR085C, strain ARP6, hits give low values 1.02 | S. cerevisiae deletion strains, locus YLR262C, strain YPT6, hits give low values 1.02 | S. cerevisiae deletion strains, locus YML094W, strain GIM5, hits give low values 1.02 | S. cerevisiae deletion strains, locus YMR219W, strain ESC1, hits give low values 1.01 | S. cerevisiae deletion strains, locus YMR263W, strain SAP30, hits give low values 1.01 | S. cerevisiae deletion strains, locus YMR307W, strain GAS1, hits give low values 0.928 | S. cerevisiae deletion strains, locus YNL153C, strain GIM3, hits give low values 1 | S. cerevisiae deletion strains, locus YNL298W, strain CLA4 (second series), hits give low values 0.985 | S. cerevisiae deletion strains, locus YNL322C, strain KRE1, hits give low values 1.01 | S. cerevisiae deletion strains, locus YNR030W, strain Alg12, hits give low values 1 | S. cerevisiae deletion strains, locus YPL055C, strain LGE1, hits give low values 1.03 | S. cerevisiae deletion strains, locus YPL241C, strain CIN2, hits give low values 0.975 | S. cerevisiae deletion strains, locus YPR135W, strain CTF4, hits give low values 1.19 | S. cerevisiae strains, strain wild type, hits give low values 0.985
